MBNL1-CUG inh: blocks human MBNL1 binding to CUG repeat RNA. Q9NR56. 280,000 compounds, 0.036% hits. Potency, µM (top dose mostly 57.5 µM), for the others: top-dose activity change, negative = inhibition, usual class: inhibitors. TR-FRET MBNL1-His/biotin-(CUG)12 binding, 665/545 ratio; active = well fitted inhibition curve with a large enough effect in the signal ratio, with a control signal flat, not every such curve was filed as active; inconclusive = small, poorly fitted or top-dose-only effect, or effect the other way, or a change in a side signal; inactive = no such curve, though single readings can be large or run the other way; the % refers to the signal ratio; also: potency is read from the fitted curve at half-maximal effect; % is scaled to controls: 0 for no effect and ±100 for the full control effect
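TR-FRET readout: Ex 340 nm, 665/545 nm emission ratio, normalized to buffer-only (basal) and MBNL1-(CUG)12 controls. Complex of MBNL1-His with Biotin-(CUG)12, compounds 92 nM–58 uM, incubated 60 min at room temperature.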
CtBP-E1A blk: inhibitors of CtBP/E1A interaction | 340,000 compounds, 0.49% hits | activity change, % (no concentration beside the values) | AID 651724 | AlphaScreen GST-E1A/His-CtBP binding, 1536-well; active compounds read low; in the data active = activity change below about -65%; inconclusive = mostly about -30% to -63%; also: % is scaled to controls: 0 for no effect and ±100 for the full control effect
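Steps: dispense buffer (Tris pH 8.0, NaCl 300 mM, TCEP 1 mM, BSA, Tween 20); add 5X protein mix (GST-E1A, His-CtBP, 125 nM each); pin 23 nL compound; 2 h at 37 °C, dark; add 5X beads (50 ug/mL); 1 h; read.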
RORgamma inh: blocks mouse ROR gamma transcriptional activity | 310,000 compounds, 5.4% hits | Drosophila S2 Gal4-RORgamma UAS-luciferase reporter, 20 h | Potency, µM (top dose mostly 53.6 µM), without a hit: top-dose activity change, negative = inhibition, usual class: inhibitors | AID 2551 | P51450; also: potency is read from the fitted curve at half-maximal effect; % is scaled to controls: 0 for no effect and ±100 for the full control effect; nearly all actives have a fitted effect of over 60% in size
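A Gal4/UAS one-hybrid system in insect cells: metallothionein-promoter Gal4–ROR gamma fusion plus Photinus luciferase reporter. Copper sulfate 700 uM final, 20 hr ambient incubation, luminescent detection after 10 min with reagent.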
CBFb-RUNX1 inh: blocks binding between human CBF-beta and RUNX1; AlphaScreen CBFb-His/RUNX1-biotin binding, biochemical; 230,000 tested, under 10 active; AID 1477; Potency, µM (series often up to 59.8 µM), without a hit: top-dose activity, negative = inhibition, usual class: inhibitors; also: % of control where 0% means no effect
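AlphaScreen proximity signal reports loss of binding between His-tagged CBF-beta and biotin-labelled RUNX1, each at 30 nM. Proteins are pre-associated for 20 minutes, compounds added for 15 minutes, then beads for 90 minutes, all at ambient temperature.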
Six1-Eya2 inh: blocks human Six1 binding to Eya2. Q15475+O00167. AlphaScreen GST-Six1/His-Eya2 binding, biochemical; active compounds read low. activity change, % (test concentration not listed). 360,000 compounds, 0.56% hits; in the data active = activity change below about -65%; inconclusive = mostly about -30% to -63%; also: % is scaled to controls: 0 for no effect and ±100 for the full control effect
Target sequence (O00167 whole entry, looked up): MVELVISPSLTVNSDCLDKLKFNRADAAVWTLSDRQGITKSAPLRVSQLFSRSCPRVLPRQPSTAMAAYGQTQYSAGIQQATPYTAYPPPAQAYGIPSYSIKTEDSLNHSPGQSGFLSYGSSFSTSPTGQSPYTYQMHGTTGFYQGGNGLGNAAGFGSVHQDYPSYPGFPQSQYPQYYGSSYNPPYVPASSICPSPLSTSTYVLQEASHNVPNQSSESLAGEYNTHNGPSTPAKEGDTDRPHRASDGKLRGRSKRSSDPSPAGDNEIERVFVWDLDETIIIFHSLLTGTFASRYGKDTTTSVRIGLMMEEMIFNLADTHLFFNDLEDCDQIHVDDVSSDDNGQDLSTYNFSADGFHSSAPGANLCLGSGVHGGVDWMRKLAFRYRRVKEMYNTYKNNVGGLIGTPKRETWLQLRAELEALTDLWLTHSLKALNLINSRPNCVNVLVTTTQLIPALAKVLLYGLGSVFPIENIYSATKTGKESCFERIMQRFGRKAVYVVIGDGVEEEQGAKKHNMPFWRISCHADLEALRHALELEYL
Target sequence (Q15475 whole entry, looked up): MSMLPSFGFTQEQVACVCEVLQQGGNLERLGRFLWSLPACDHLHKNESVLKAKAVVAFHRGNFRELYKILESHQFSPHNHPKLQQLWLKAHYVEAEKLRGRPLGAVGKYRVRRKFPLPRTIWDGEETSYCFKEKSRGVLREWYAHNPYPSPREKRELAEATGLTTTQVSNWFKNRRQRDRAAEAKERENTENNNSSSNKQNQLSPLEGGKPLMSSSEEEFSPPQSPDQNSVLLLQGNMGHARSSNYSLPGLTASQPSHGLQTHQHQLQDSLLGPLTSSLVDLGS
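GST-Six1 + His-Eya2 (5X stock: 250/500 nM); Tris pH 8.0, 300 mM NaCl, 0.05% BSA, 0.02% Tween 20; GSH donor/Ni acceptor beads; 1 h 37 °C dark; AlphaScreen readout.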
Gal4-VP16 FLuc: inhibits Gal4-VP16 luciferase reporter, ROR gamma counter-screen | 310,000 compounds, 3.5% hits | Drosophila S2 Gal4-VP16 UAS-luciferase, luminescence, 20 h | AID 2546 | Potency, µM (top dose mostly 53.6 µM), inactives show top-dose activity, negative = inhibition, hits mostly inhibitors;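 also: Gal4-VP16 expression switched on by copper sulfate through the metallothionein promoter; potency is read from the fitted curve at half-maximal effect; % is scaled to controls: 0 for no effect and ±100 for the full control effect; nearly all actives have a fitted effect of over 50% in size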
Numbers without * were called inactive; [ ] = dose if it differs, or a comment. An excerpt weighted towards active compounds, which were near 5.5% of everything screened. Unless noted, calls follow the shape of the dose curve; as a rule, active = well fitted curve in the direction sought with a large enough effect; inconclusive = small, poorly fitted or top-dose-only effect, or another doubt; inactive = no such curve, though single readings can be large; an effect the other way counts as inactive or inconclusive.

For O=c1c2ccccc2nc2oc3ccccc3n12 the results were MBNL1-CUG inh -5%, CtBP-E1A blk -5, RORgamma inh -29%, Six1-Eya2 inh -8 and Gal4-VP16 FLuc -8%.
For COc1ccc(N2CCN(C(=S)Nc3cccc(C)c3C)CC2)cc1 the results were MBNL1-CUG inh -9%, CtBP-E1A blk -1, RORgamma inh -34%, CBFb-RUNX1 inh 5%, Six1-Eya2 inh -1 and Gal4-VP16 FLuc -4%.
Screening CCOc1cccc2cc(C(=O)NCc3ccc(F)cc3)c(=N)oc12 returned MBNL1-CUG inh 2%, CtBP-E1A blk -2, RORgamma inh -4%, Six1-Eya2 inh -3 and Gal4-VP16 FLuc -7%.
`S=C(NCCc1ccccc1)Nc1ccc(Nc2ccccc2)cc1` gave MBNL1-CUG inh 0%, CtBP-E1A blk -21, RORgamma inh 5µM*, CBFb-RUNX1 inh inconclusive, Six1-Eya2 inh inconclusive and Gal4-VP16 FLuc 13µM*.
CCN1C(=O)N[C@@H](c2cccs2)C(C(=O)OC)=C1C was read as CtBP-E1A blk 3, CBFb-RUNX1 inh -5%[13.1 µM] and Six1-Eya2 inh 1.
Screening O=C(CCS(=O)(=O)c1ccccc1)Nc1nc(-c2ccccn2)cs1 returned CtBP-E1A blk -80* and Six1-Eya2 inh -11.
`CC(=O)NC(c1cccc(F)c1)c1nc(-c2cnc3ccccc3c2)cs1` (configuration not stated) gave CtBP-E1A blk -20 and Six1-Eya2 inh -2.
Cn1c(=O)c([N+](=O)[O-])c(-n2ccnc2)c2ccccc21 was read as CtBP-E1A blk -1, RORgamma inh inconclusive, CBFb-RUNX1 inh 17%, Six1-Eya2 inh -9 and Gal4-VP16 FLuc 7.9µM*.
For COc1cc(OC)c(C(=O)/C=C/c2ccccc2)c(O)c1O the results were MBNL1-CUG inh -4%, CtBP-E1A blk 1, RORgamma inh inconclusive, CBFb-RUNX1 inh 7%, Six1-Eya2 inh -1 and Gal4-VP16 FLuc 10µM*.
For O=C(Nc1cccc(Cl)c1)c1csc(COCCO)n1 the results were CtBP-E1A blk 1 and Six1-Eya2 inh 3.
COc1ccccc1/C=C/C(=O)NCC(=O)N/N=C/c1cc(Br)ccc1OC was read as MBNL1-CUG inh 8%, CtBP-E1A blk inconclusive, RORgamma inh 13µM*, CBFb-RUNX1 inh -1%, Six1-Eya2 inh inconclusive and Gal4-VP16 FLuc -24%.
Screening O=C(CC12CC3CC(CC(C3)C1)C2)NC1CC1 returned CtBP-E1A blk 2 and Six1-Eya2 inh 4.
COC(=O)CSc1nc(N)c2c3c(sc2n1)C(c1ccccc1)SC(c1ccccc1)C3 (configuration not stated) was read as CtBP-E1A blk 2, RORgamma inh 10µM*, CBFb-RUNX1 inh -13%, Six1-Eya2 inh -10 and Gal4-VP16 FLuc 11µM*.
`CCCn1c(-c2ccc(F)cc2)nc2c(N3CCN(CCn4ccnc4)CC3)nc(C)nc21` gave RORgamma inh -18%, CBFb-RUNX1 inh 2% and Gal4-VP16 FLuc 6%.
Screening Cc1ccc(C(=O)NC(=S)NNC(=O)c2ccccc2[N+](=O)[O-])cc1 returned MBNL1-CUG inh 18%, CtBP-E1A blk -19, RORgamma inh 3.2µM*, CBFb-RUNX1 inh -14%, Six1-Eya2 inh -7 and Gal4-VP16 FLuc 3.2µM*.
For COc1ccc(OC)c(C2=Nn3c(nnc3-c3ccccc3O)SC2)c1 the results were RORgamma inh inconclusive, CBFb-RUNX1 inh 3% and Gal4-VP16 FLuc inconclusive.
For Cc1cccc(OCCCn2c(=O)sc3ccccc32)c1 the results were MBNL1-CUG inh -4%, CtBP-E1A blk 27, RORgamma inh 8.9µM*, CBFb-RUNX1 inh inconclusive, Six1-Eya2 inh 27 and Gal4-VP16 FLuc -24%.
CCCC1O[C@@H]2CC3C4CCC5=CC(=O)C=C[C@]5(C)C4C(OC(C)=O)C[C@]3(C)[C@]2(C(=O)COC(C)=O)O1 (some centres not stated) was read as MBNL1-CUG inh -2%, CtBP-E1A blk 5, RORgamma inh inconclusive, CBFb-RUNX1 inh 10%, Six1-Eya2 inh 0 and Gal4-VP16 FLuc -8%.
For COc1cccc(N=c2oc3ccccc3cc2-c2nc3ccccc3[nH]2)c1 the results were MBNL1-CUG inh inconclusive, CtBP-E1A blk inconclusive, RORgamma inh 7.9µM*, CBFb-RUNX1 inh -30%, Six1-Eya2 inh 0 and Gal4-VP16 FLuc inconclusive.
